Active and inactive are the calls of the source. The calls were made as follows: active = hit-call score of the fitted dose curve at least 0.9, where 1 is the maximum; inactive = score below 0.9.
These compounds were tested on Keratin 19 (KRT19), KRT19 (gene 3880) (assay: LTEA_HepaRG_KRT19: Life Technologies and Expression Analysis (LTEA) Assay for Keratin 19 (KRT19) using HepaRG (AID 2283512)). Settings: mRNA level, 48 h; actives raise or lower the signal.
Procedure: LTEA_HepaRG is a cell based, multiplexed-readout assay that uses HepaRG, a human liver cell line, with measurements taken at 48 hours after chemical dosing on a 96-well plate.LTEA_HepaRG_KRT19 is one of 102 assay component(s) measured in the LTEA HepaRG cell culture assay. It is a marker of Cell proliferation, survival, death.Data from the assay component LTEA_HepaRG_KRT19 was analyzed into 1 endpoint. This assay endpoint, LTEA_HepaRG_KRT19, was analyzed with bidirectional fitting relative to DMSO as the negative control and baseline of activity. Using a type of inducible reporter, measures of mRNA induction for gain or loss-of-signal activity can be used to understand regulation of transcription factor activity. To generalize the intended target to other relatable targets, this assay endpoint is annotated to the filaments intended target family, where the subfamily is keratin.
A total of 1060 chemcials from the ToxCast library were tested in eight-point concentration-response experiments. Cell culture and cytotoxicity assays were conducted at Thermo Fisher Scientific's Custom Services facility (Madison, WI). A single lot of human HepaRG cells (Thermo Fisher Scientific, Frederick, MD) was used for the cell culture experiments. 96-well format collagen type I coated plates of human HepaRG cells were prepared using established methods. Briefly, cryopreserved HepaRG cells were thawed, plated at a density of approximately 100,000 cells/well in HepaRG Thaw, Plate, and General Purpose media (HPRG770, Thermo Fisher Scientific), and incubated for 48 hours. 0.5% DMSO was selected as vehicle control to balance the requisite need of DMSO in HepaRG cultures to maintain differentiation (for example, baseline metabolism, proportions of hepatocytes vs. cholangiocytes), while enabling further hepatic receptor pathway activation (for example, PXR and CAR) in response to chemical exposure. 48 hours after plating, the culture medium was replaced with HepaRG Serum-Free Incudtion Media. Cells were exposed to each test chemical in duplicate and maintained in CO2 incubators for another 48 hours. Chemical plates were thawed to room temperature and 200x concentrations of treatment groups were prepared. 8-point conentration-reponse curves were made with the highest exposure at 100 uM, followed by half-log dilutions, all in 0.5% DMSO. Each test plate contained variouse controls, induction positive controls (1mM phenobarbital), cytotoxicity positive controls ([…] aflatoxin B1), vehicle controls (0.5% DMSO), and total lysis controls (0.5% DMSO). Cell morphology images were taken using an Essen IncuCyte FLR automated microscope, with six 96-well plates imaged in about 24 minutes. Images were captured and exported and JPEG files. Spent culture media was transfered to black-well plates for the LDH assay, and remaining media was sorted at -80 C for later use. Cells were treated with RLT buffer and frozen until shipped for gene expression analysis. Total RNA was isolated from the cell suspension in 75 uL of Buffer RLT (Qiagen, Germantown, MD 20874) by Quintiles/Expression Analysis (Durham, NC) using a custom isolation procedure. Total RNA from each plate well was transferred to a preamplification plate. Fluidigm's 96.96 Dynamic ArrayTM (Fluidigm, Amsterdam, the Netherlands) technology was used for gene expression analyses by quantitative reverse transcription polymerase chain reaction (qRT-PCR, performed by Quintiles/Expression Analysis, Durham, NC)89. Standard TaqManTM Assays (Applied Biosystems/ThermoFisher Scientific, Foster City, CA) were used to assess the expression of 93 genes selected based on their selectivity and sensitivity to important hepatic receptors known to be modulated by environmental chemicals; importance in human hepatocyte functionality; and hepatotoxicity. […]

Row | Structure (SMILES) | outcome | AC50
1 | c1cc2ccc3cccc4ccc(c1)c2c34 | inactive | –
2 | Clc1ccc(C(Cl)(Cl)Cl)cc1 | inactive | –
3 | CC(C)(c1ccccc1)c1ccc(O)cc1 | inactive | –
4 | CCCCCCCCCc1ccc(O)cc1 | inactive | –
5 | ClC1=C(Cl)[C@]2(Cl)[C@@H]3[C@H]4C[C@H]([C@@H]5O[C@H]45)[C@@H]3[C@@]1(Cl)C2(Cl)Cl | inactive | –
6 | O=C(O)C(F)(F)C(F)(F)C(F)(F)C(F)(F)C(F)(F)C(F)(F)C(F)(F)C(F)(F)F | – | 66.6 µM (active)
7 | CCOP(=S)(OCC)SCSC(C)(C)C | inactive | –
8 | CCCCCCCCOC(=O)c1ccccc1C(=O)OCCCCCCCC | inactive | –
9 | O=NN(c1ccccc1)c1ccccc1 | inactive | –
10 | Oc1c(Cl)c(Cl)c(Cl)c(Cl)c1Cl | – | 6.33 µM (active)
11 | Cc1cccc(C)c1N | inactive | –
12 | Cc1ccccc1CO[C@@H]1C[C@@]2(C(C)C)CC[C@]1(C)O2 | inactive | –
13 | C[C@]12CCC(=O)C=C1CC[C@@H]1[C@@H]2CC[C@@]2(C)[C@H]1CC[C@]2(C)O | inactive | –
14 | Cc1cccc([N+](=O)[O-])c1 | inactive | –
15 | CC(C)(O)C(=O)Nc1ccc([N+](=O)[O-])c(C(F)(F)F)c1 | inactive | –
16 | COS(=O)(=O)OC | inactive | –
17 | CCCCCCCCCC[N+](C)(C)CCCCCCCCCC | inactive | –
18 | CC(C)C(=O)OCC(C)(C)C(OC(=O)C(C)C)C(C)C (stereo not given) | inactive | –
19 | ClC1=C(Cl)[C@]2(Cl)[C@@H]3[C@@H]4C[C@@H]([C@H]5O[C@@H]45)[C@@H]3[C@@]1(Cl)C2(Cl)Cl | inactive | –
20 | Nn1cnnc1 | inactive | –

Row | Structure (SMILES) | outcome | AC50
21 | NS(=O)(=O)C(F)(F)C(F)(F)C(F)(F)C(F)(F)C(F)(F)C(F)(F)C(F)(F)C(F)(F)F | – | 23.4 µM (active)
22 | Cc1cc(O)ccc1Cl | inactive | –
23 | CCOC(=O)C(O)(c1ccc(Cl)cc1)c1ccc(Cl)cc1 | inactive | –
24 | ClC1=C(Cl)[C@]2(Cl)[C@@H]3[C@@H](Cl)[C@H]4O[C@H]4[C@@H]3C1(Cl)C2(Cl)Cl | inactive | –
25 | CC#Cc1cc(C)nc(Nc2ccccc2)n1 | – | 22.8 µM (active)
26 | ClC(Cl)=C(c1ccc(Cl)cc1)c1ccc(Cl)cc1 | inactive | –
27 | CCCCCCOC(=O)c1ccccc1C(=O)OCCCCCC | inactive | –
28 | Cc1ccccc1[N+](=O)[O-] | inactive | –
29 | CN(C)c1nc(=O)n(C2CCCCC2)c(=O)n1C | inactive | –
30 | Cc1ccccc1O | inactive | –
31 | O=C(N[C@H]1CN2CCC1CC2)c1cc2ccoc2cn1 | inactive | –
32 | C[C@]12CCC(=O)C=C1CC[C@@H]1[C@@H]2CC[C@]2(C)C(=O)CC[C@@H]12 | inactive | –
33 | Cc1ccc(O)c(C)c1 | inactive | –
34 | CC1=C2C[C@H]3[C@@H](CC=C4C[C@@H](O)CC[C@@]43C)[C@@H]2CC[C@]12O[C@@H]1C[C@H](C)CN[C@H]1[C@H]2C | inactive | –
35 | CCC(=O)O[C@H]1CC[C@H]2[C@@H]3CCC4=CC(=O)CC[C@]4(C)[C@H]3CC[C@]12C | inactive | –
36 | O=C(NC(=O)c1cc(F)c(F)cc1Cl)Nc1cc(F)ccc1N1CCC(C(=O)O)CC1 | inactive | –
37 | CCOCCOC(C)=O | inactive | –
38 | O=C(O)C(F)(F)C(F)(F)C(F)(F)C(F)(F)C(F)(F)C(F)(F)C(F)(F)C(F)(F)C(F)(F)F | inactive | –
39 | N#Cc1ccc(N(CC(N)=O)CC(F)(F)F)cc1C(F)(F)F | inactive | –
40 | Cc1cc(-c2ccc(N)c(C)c2)ccc1N | – | 30.8 µM (active)
